In the library only some 11% were active in any assay of this set; here they are far more common.
Pf growth 96h: inhibits malaria parasite growth, 96 h. actives 6.9% (n = 320,000). P. falciparum luciferase reporter growth, 96 h. Potency, µM (top dose mostly 28.7 µM), without a hit: top-dose activity change, negative = inhibition, actives largely listed as inhibitors
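Plates of compound plus infected erythrocytes (2% hematocrit, 0.05% parasitemia final) incubate 96 hours, 37 C, 5% CO2. Detection reagent added; reduced luminescence from the parasites' luciferase reporter flags inhibition.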
AMA1 RON2 block: disrupts binding of P. falciparum AMA1 to RON2; actives 0.2% (n = 360,000); Potency, µM (series often up to 58.2 µM), inactives show at the top dose activity change, negative = inhibition, usual class: inhibitors; AlphaScreen AMA1-biotinylated RON2 peptide binding; AID 720542;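 further: 0% = vehicle wells and -100% = peptide control; nearly all actives have a fitted effect of over 45% in size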
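AMA1 (3D7) with his tag at 25 nM final met compounds first, then biotinylated RON2 peptide at 25 nM; detection used donor plus acceptor beads, 10 µg/mL apiece, read by AlphaScreen after 30 min at room temperature.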
Pf growth 48h: inhibits P. falciparum growth in the first generation, 48 h; Potency, µM (top dose mostly 28.7 µM), for the others: top-dose activity change, negative = inhibition, actives largely listed as inhibitors; P. falciparum luciferase growth in erythrocytes, 48 h; AID 504832; actives 5.9% (n = 310,000)
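First compound was added to culture medium, then infected red cells at 0.1% parasitemia and 2% hematocrit (final). After incubation at 37 C under 5% CO2, luciferase detection reagent was dispensed and light output recorded.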
HCV inh: inhibitors of hepatitis C virus infection; AID 651820; actives 3.4% (n = 340,000); Potency, µM (series often up to 41.8 µM), for the others: top-dose activity change, negative = inhibition, most hits filed as inhibitors; Huh7.5.1 HCVcc-Cre infection, luciferase reporter, 44 h
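1,000 cells/well; 4 h culture; + compound; + HCVcc-Cre (~0.5 moi); 44 h; luciferase substrate, RT 15 min; read 15 sec.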
Numbers without * were called inactive; ? = inconclusive; · = no result shown; [ ] = dose if it differs, or a comment. The call rests on the fitted dose curve; in most records, active means well fitted curve in the direction sought with a large enough effect; inconclusive means small, poorly fitted or top-dose-only effect, or another doubt; inactive means no such curve, though single readings can be large; an effect the other way counts as inactive or inconclusive. Unless noted, on the % scale 0 is the no-effect control and ±100 the full control effect; potency means the concentration at half of the fitted maximal effect.

SMILES	Pf growth 96h	AMA1 RON2 block	Pf growth 48h	HCV inh
COC(=O)[C@@]12CCCCN1[C@H](c1ccc(-c3ccc(F)cc3)c(OC)c1)[C@H]1C(=O)N(C)C(=O)[C@H]12	·	4%	·	4%
COc1ccc(C(=O)O/N=C(\N)c2ccccc2)c(OC)c1	-72%	-4%	-66%	?
Cc1onc(-c2ccccc2Cl)c1C(=O)Oc1cc(N)n(S(=O)(=O)c2ccc(F)cc2)n1	?	-23%	6%	-25%
CN(C)C(CNc1ccc(C(F)(F)F)cc1[N+](=O)[O-])c1ccccc1 (stereo not given)	-28%	14µM*	?	-3%
CSc1nc(NCc2ccco2)c2ccccc2n1	-32%	15%	·	-26%
CCCCCCCCN1C(=O)[C@H](CC(=O)N2CCCC2)C[C@@]2(C(=O)OC)CCCCC=C12	·	8%	·	·
CCCN1CCc2c(sc3nc(SCC)n(-c4ccc(OC)cc4)c(=O)c23)C1	0.59µM*	-2%	5.9µM*	?
O=C(O)C(Cc1ccccc1[N+](=O)[O-])N1C(=O)c2ccccc2C1=O (stereo not given)	·	7%	·	6%
O=[N+]([O-])c1ccc(C[n+]2cccc(O)c2)cc1	50%	2%	22%	2%
COC(=O)[C@@]1(Cc2ccc(OC)cc2)[C@H]2c3cc(C(=O)N4CCCC4)n(CCO)c3C[C@H]2CN1C(=O)c1ccccc1	4.7µM*	-2%	?	2%[8.37 µM]
CCCOc1ccccc1OCC(=O)Nc1cccc(S(=O)(=O)NC2=NCCC2)c1	?	-9%	?	?
CCOc1ccc(C2CC(=O)NC(SC)=C2C#N)cc1 (stereo not given)	-23%	5%	·	-5%
COc1cc2c(cc1OC)CN(C(=O)CSc1nc3[nH]ncc3c(=O)n1-c1ccccc1)CC2	6%	19%	?	11µM*
Cc1cc(C)c(NC(=S)N(CCCN2CCN(C)CC2)Cc2cccs2)c(C)c1	10µM*	-2%	-30%	?
CSc1nc2ccccc2n1CC(=O)Nc1c(C)cccc1C	7.4µM*	1%	2%	-1%
CSC1=C(C#N)C2(CCCC2)C(C#N)=C(N)N1	-4%	·	?	·
COc1ccc(NC(=O)CN2C(=O)NC3(CCCCCC3)C2=O)cc1Cl	·	9%	·	25µM*
CC(NC(=O)c1ccc(N(C)C)cc1)C(c1cccs1)N1CCN(C)CC1 (stereo not given)	-19%	-6%	-1%	10µM*
O=C1CCCN2N=C(SCC(=O)N3N=C(c4ccc(Br)cc4)CC3c3ccc(F)cc3)SC2=N1 (stereo not given)	?	-10%	?	-18%
OCCCCNCc1ccc(OCc2ccc(Cl)cc2Cl)cc1	15µM*	0%	13µM*	6.3µM*
COc1ccc2[nH]c(C(=O)O)c(NS(=O)(=O)c3ccc(C)cc3C)c2c1	3%	-6%	20%	20%
O=C(NCCc1ccccc1)[C@@H]1CC=C[C@@H]2CCN(C3CCCCC3)C(=O)[C@@H]21	·	1%	·	19%
Cc1ccc(N(C)S(=O)(=O)c2cccc(C(=O)NCC(c3cccs3)N3CCOCC3)c2)cc1 (stereo not given)	?	-4%	12µM*	?
COc1ccc(C(=O)O/N=C(\N)c2ccc(OC)c(OC)c2)c(OC)c1	-9%	2%	75%	13µM*
Cn1c(CCN2CCN(c3ccccn3)CC2)nc2cc(NS(=O)(=O)c3ccc(Cl)cc3)ccc21	10µM*	-18%	9.3µM*	-21%
SMILES	Pf growth 96h	AMA1 RON2 block	Pf growth 48h	HCV inh
CCOC(=O)c1c(C)nc2cc(C)cc(C)n12	12%	-2%	23%	7%
O=C(COc1ccc(Cl)cc1Br)Nc1cccc(S(=O)(=O)N2CCCC2)c1	-62%	-1%	?	?
O=C(Nc1ccncc1)c1cc(F)cc(F)c1	2.9µM*	-4%	?	-9%
Cc1sc2c(c1C)C(O)=C(C(=O)Nc1ccccc1)S(=O)(=O)N2C	?	-17%	-9%	8%
CCC(C)[C@H](NC(=O)N1CCCC1)C(=O)O (stereo not given in full)	6.6µM*	1%	·	18%
CCC(CC)C(=O)Nc1nnc(S(=O)(=O)Nc2ccccc2C)s1	15%	-1%	11%	20%
Cn1cc([N+](=O)[O-])c(C(=O)Nc2nc(-c3ccc(Cl)cc3)cs2)n1	0%	-5%	41%	4µM*
Oc1ccc(C2=CSC3=NCCN23)cc1O	37%	-24%	9.3µM*	7%
O=C(Nc1nc(-c2ccccc2)cs1)c1ccc2c(=O)n3c(nc2c1)CCCCC3	?	-7%	2%	2.5µM*
Cc1nc2ccccc2n1C1CCN(Cc2nnnn2CCc2ccccc2)CC1	·	3%	13µM*	1%
CCc1cc2c(=O)c(-c3cnn(-c4ccccc4)c3)coc2c(CN2CCOCC2)c1O	?	-5%	?	-24%
CCCCNC(=O)C1CC(=O)N(CCc2ccc(C)cc2)C1 (stereo not given)	-1%	-8%	-37%[0.00184 µM]	20%
CCc1cccc(NC(=O)C2CCCN2S(=O)(=O)c2ccc3c(c2)CC(C)N3C(C)=O)c1 (stereo not given)	?	6%	12µM*	-21%
COc1ccc(C(=O)c2ccc(OC)c(OC)c2OC)cc1	·	8%	·	?
O=C(Cn1c(=O)n(Cc2ccco2)c(=O)c2c3c(sc21)CCCCC3)c1ccccc1	0%	-15%	-11%	·
CCOC(=O)c1ccc(NC(=S)NCCc2ccc(F)cc2)cc1	8%	41%	-5%	11µM*
O=S(=O)(c1ccc(Br)cc1)N1CCCN(Cc2ccccc2F)CC1	6.6µM*	6%[11.6 µM]	40%	-4%
COc1cccc(OC)c1C(=O)Nc1ccccc1Sc1ccccc1	·	-9%	·	?
CN(C)C(CNc1ccc(C(N)=O)cc1[N+](=O)[O-])c1ccccc1 (stereo not given)	29%	0%	39%	22%
O=C(COC(=O)Cc1c(F)cccc1Cl)NNC(=O)c1ccccc1	·	48%	·	7%
CC(C)(C)c1cc(C(=O)NN)n(Cc2ccc(F)cc2)n1	?	42%	?	?
CC(C)(O)C#CC#CCN1CCOCC1	10µM*	-1%	7%	11%
Cc1cc(C)n2nc(SCC(=O)N3CCC(C(=O)O)CC3)nc2n1	·	-3%	·	-4%
CCOc1ccccc1NS(=O)(=O)c1ccc2c(c1)n(C)c(=O)c(=O)n2C	0%	2%	-18%	-10%[0.335 µM]
COc1cccc(NC(=O)CSc2nc3ccccc3c(=O)n2C)c1	?	-3%	12µM*	22µM*
SMILES	Pf growth 96h	AMA1 RON2 block	Pf growth 48h	HCV inh
O=[N+]([O-])c1ccc(NN=Cc2ccccc2O)nc1	·	68%	·	?
O=C(OCc1cn([C@H]2C[C@H](c3ccc(Cl)cc3)N(C(=O)C3CCCCC3)C[C@@H]2O)nn1)c1ccccc1	·	0%	·	·
Cc1ccc(N2C(=O)C3CC(c4ccccc4)=C4C5C=CC(C6C(=O)N(c7ccc(C)cc7C)C(=O)C56)C4C3C2=O)c(C)c1 (stereo not given)	·	-13%	2.1µM*	?
COC(=O)c1ccc2c(=O)n(CCN3CCOCC3)c(SCC(=O)Nc3ccc(C)cc3)nc2c1	12µM*	1%	0%	-8%
Cc1ccc(O)c(Cc2cc(C)cc(Cc3cc(C)ccc3O)c2O)c1	·	3%	·	·
Cc1occc1-c1nnc(SCC(=O)NCC2CCCO2)n1C (stereo not given)	2.3µM*	0%	14%	?

Compound activity (PubChem BioAssay)
